A selection: hits, their analogues and other compounds. The true share with any hit is near 11%.
HTT aggregate = inhibitors of mutant huntingtin aggregate formation in PC12 cells. PC12 HttQ103-GFP aggregates, Acumen cytometry, 40 h. Potency, µM (titrated, usually from 46.1 µM), without a hit: top-dose activity change, negative = inhibition, usual class: inhibitors. 220,000 compounds, 1.1% hits. AID 1688; also: potency is read from the fitted curve at half-maximal effect; % is scaled to controls: 0 for no effect and ±100 for the full control effect; nearly all actives have a fitted effect of over 60% in size
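Steps: seed 1500 PC12 HTTQ103-GFP cells/well; add tebufenozide, 100 nM final; add compound titration; add ATPLite reagent; quantify GFP aggregates by laser scanning cytometry.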
PNC assembly inh = inhibitors of perinucleolar compartment assembly; PC3M PTB-GFP, PNC prevalence imaging, 16 h; active compounds read low; activity change (PNC), negative = inhibition, % at 10 µM; 140,000 compounds, 3.1% hits;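 active = readout at or below -70, meaning at least 70% loss of cells showing the perinucleolar compartment, a nuclear body marking cancer cells; inconclusive = readout between -30 and a set limit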;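 also: plate controls were DMSO wells for no effect and camptothecin positive control wells for full effect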
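Compounds are pinned in duplicate onto adhered PC3M cells stably expressing GFP-tagged PTB and incubated 16 h at 37 C. Cells are then fixed, nuclei stained with Hoechst, and PNC-positive cells counted.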
ALDH1A1 inh = blocks purified human ALDH1A1 activity | P00352 | Purified ALDH1A1, NADH fluorescence, propionaldehyde substrate | Potency, µM (doses to about 75.3 µM), for inactives: at the highest dose activity, negative = inhibition, hits mostly inhibitors | 220,000 compounds, 7.3% hits | AID 1030; active = well fitted inhibition curve with a large enough effect, not every such curve was filed as active; inconclusive = small, poorly fitted or top-dose-only effect, or another doubt; inactive = no such curve, though single readings can be large or run the other way;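 also: potency is read from the fitted curve at half-maximal effect; plate controls were no enzyme wells and a reference inhibitor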
Target sequence (P00352 whole entry, looked up): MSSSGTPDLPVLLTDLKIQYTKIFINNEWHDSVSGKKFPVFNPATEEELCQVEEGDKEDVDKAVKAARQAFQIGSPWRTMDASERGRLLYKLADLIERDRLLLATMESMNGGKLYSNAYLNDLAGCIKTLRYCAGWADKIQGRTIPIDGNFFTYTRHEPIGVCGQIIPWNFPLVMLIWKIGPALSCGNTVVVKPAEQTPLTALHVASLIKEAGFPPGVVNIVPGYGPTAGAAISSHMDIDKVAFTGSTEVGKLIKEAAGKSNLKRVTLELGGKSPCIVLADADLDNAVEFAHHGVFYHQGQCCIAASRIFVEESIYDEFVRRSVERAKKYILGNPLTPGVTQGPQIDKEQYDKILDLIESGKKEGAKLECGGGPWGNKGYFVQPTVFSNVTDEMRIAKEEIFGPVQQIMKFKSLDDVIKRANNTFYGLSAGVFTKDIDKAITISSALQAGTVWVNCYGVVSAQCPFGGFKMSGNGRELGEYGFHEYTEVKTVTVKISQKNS
HPGD inh = blocks human HPGD enzyme activity; P15428; purified HPGD, NADH fluorescence kinetic, PGE2 substrate; Potency, µM, inactives show at the highest dose activity change, negative = inhibition, most hits filed as inhibitors; 150,000 compounds, 4.3% hits; AID 894; active = well fitted inhibition curve with a large enough effect, not every such curve was filed as active; inconclusive = small, poorly fitted or top-dose-only effect, or another doubt; inactive = no such curve, though single readings can be large or run the other way; also: potency is read from the fitted curve at half-maximal effect; % is scaled to controls: 0 for no effect and ±100 for the full control effect
Target sequence (P15428 whole entry, looked up): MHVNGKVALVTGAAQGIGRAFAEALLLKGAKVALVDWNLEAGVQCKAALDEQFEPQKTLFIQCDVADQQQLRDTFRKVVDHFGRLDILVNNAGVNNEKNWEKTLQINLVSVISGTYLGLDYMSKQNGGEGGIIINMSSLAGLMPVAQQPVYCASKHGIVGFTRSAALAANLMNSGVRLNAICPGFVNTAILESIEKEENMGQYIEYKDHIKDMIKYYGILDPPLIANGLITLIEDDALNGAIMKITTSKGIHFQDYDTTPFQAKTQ
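20 nM HPGD preincubated 15 min at room temperature with compound in 50 mM Tris-HCl pH 8, 0.01% Tween 20. Started with 1 mM NAD+ and 30 uM prostaglandin E2; NADH fluorescence (360/450 nm) read 5 times over 30-s intervals, last minus first.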
GoLoco inh red = RGS12 GoLoco-Gai1 interaction inhibition | Gai1:RGS12 GoLoco peptide FP, rhodamine, 10 min | 230,000 compounds, 0.44% hits | P63096 | Potency, µM (titrated, usually from 61.6 µM), for inactives: at the highest dose activity, negative = inhibition, actives largely listed as inhibitors; active = well fitted inhibition curve with a large enough effect, not every such curve was filed as active; inactive = no such curve, though single readings can be large or run the other way; also: potency is read from the fitted curve at half-maximal effect; % is scaled to controls: 0 for no effect and ±100 for the full control effect; nearly all actives have a fitted effect of over 30% in size
HTT cytoprotect = cytoprotection in Huntington HTT-Q103 PC12 cell model; Potency, µM (top dose mostly 56.4 µM), for inactives: cytoprotection (ATP increase), usual class: activators; AID 1471; 230,000 compounds, 0.14% hits; PC12 HTT-Q103 induced, cytoprotection, ATP luminescence, 40 h; also: potency is read from the fitted curve at half-maximal effect; % of control where 0% means no effect; nearly all actives have a fitted effect of over 45% in size
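Stable PC12 Q103-GFP cells in serum-supplemented, phenol red-free DMEM; induction by tebufenozide at 100 nM final; compound dose series; cell viability quantified luminescently from ATP.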
* marks the source's active call; other numbers are inactive results; u = inconclusive; x = no result shown; ! = repeats disagree; [ ] = dose if it differs, or a comment. Unless noted, calls follow the shape of the dose curve; as a rule, active = well fitted curve in the direction sought with a large enough effect; inconclusive = small, poorly fitted or top-dose-only effect, or another doubt; inactive = no such curve, though single readings can be large; an effect the other way counts as inactive or inconclusive.

SMILES	HTT aggregate	PNC assembly inh	ALDH1A1 inh	HPGD inh	GoLoco inh red	HTT cytoprotect
COC(=O)c1ccc2nc(Nc3nc4c(F)cc(F)cc4s3)sc2c1	6.31µM*	-100.5*	u	u	10.1%	x
CC(C)Cc1c2c([nH]c(=S)c1C#N)CCCC2	1.6%	u	-8.3%	22.4µM*	2.4%	x
Cc1ccccc1-n1nnnc1SCC(C)C	2.9%	x	1.12µM*	x	-8.6%	5.8%
O=C(NC1CCCC1)C(c1ccncc1)N(Cc1ccccc1)C(=O)c1ccc(-c2ccccc2)[nH]1 (stereo not given)	u	u	22.4µM*	-19.9%	0.9%	-12.8%[10 µM]
Cc1c(C)n(C)c2ccc(C(=O)NCc3cccs3)cc12	-1.2%	-119.3*	u	u	49.9%	-12.3%[10 µM]
CCOC(=O)c1[nH]c2ccccc2c1NC(=O)c1ccc(S(=O)(=O)N2CCCC2)cc1	-2.3%	14.4	-1.5%	-18.1%	-3.8%	x
COc1cc(OC)cc(C(=O)N[C@H](C(=O)NCc2ccco2)C(C)C)c1	-2.5%	x	7.4%	x	-1.6%	2.2%
Cc1ccc(C(=O)N2CC(C(=O)O)C2)cc1	25.2%	x	-1.5%	x	-0.5%	-7.9%[10 µM]
CC1(C)CC(CCN(Cc2ccccc2)C(=O)c2ccco2)(c2ccccc2)CCO1 (stereo not given)	u	-10.7	25.1µM*	-12.0%	10.6%	-6.1%[10 µM]
COc1ccc(C2=NOC(C(=O)Nc3ccc4c(c3)OCO4)C2)cc1OC (stereo not given)	17.5%	x	-3.3%	x	8.9%	-11.5%
COc1ccc(C)cc1NC(=O)CNc1ccccc1CN(C)C1CCCCC1	12.0%	x	20µM*	x	-0.1%	0.8%[10 µM]
CCC(C)Nc1nc(-c2ccc3c(c2)NC(=O)CO3)cs1 (stereo not given)	6.5%	-21.9	3.55µM*	-6.5%	-1.8%	-0.1%
COc1ccc(C(=O)N2CCc3cc(OC)c(OC)cc3C2)cc1OC	0.4%	31.9	-3.7%	-11.3%	-4.7%	-21.4%
Cc1cccc(C(=O)c2c(N)sc3c2CCCC3)c1	5.2%	-7.7	u	x	x	7.7%[10 µM]
Cc1ccc2c(Cl)cc(Cl)c(OCC(=O)OCC(=O)Nc3ccc(C#N)cc3)c2n1	0.4%	17.9	-9.8%	u	20µM*	0.2%[10 µM]
CCCCC1=CC2=C(c3ccco3)C(=O)C(C)(OC(=O)c3ccc(OC)cc3)C(=O)C2=CN1Cc1ccc2c(c1)OCO2 (stereo not given)	25.7%[9.22 µM]	x	3.55µM*	-7.8%	16.6%[14.2 µM]	-22.7%[10 µM]
O=C(O)CCc1cc(I)c(O)c(I)c1	x	x	4.3%	x	-23.7%	15.4%
CN(C(=S)Nc1ccc(SC(F)F)cc1)c1ccc(O)cc1	u	13.5	6.31µM*	-13.2%	-21.3%	25.4%[1.9 µM]
COc1ccc(C2CC(=O)C3=C(C2)Nc2ncnn2C3c2ccccc2)cc1 (stereo not given)	4.7%	-107.1*	u	-13.8%	4.8%	-2.9%
O=C(OCC1OC2C(Oc3nc(=O)ccn32)C1O)c1ccccc1 (stereo not given)	8.1%	u	u	-14.2%	0.9%	-16.6%[10 µM]
C=C(C)C(=O)OC1(C(F)(F)F)Oc2cc(C)ccc2NC1=O (stereo not given)	u	-10.0	1.7%	-8.5%	-0.7%	37.4%
CCOC(=O)C1(S(=O)(=O)c2ccc(Cl)cc2)CCN(Cc2ccc(C)cc2)CC1	-21.7%	16.0	2.0%	-8.5%	-1.7%	-20.2%
CC(C)CCN1CCc2nc(COc3ccccc3)c3c(c2C1)COC(C)C3 (stereo not given)	x	x	6.9%[13.5 µM]	x	x	4.9%[10 µM]
Cc1c(C(=O)NCc2ccc3c(c2)OCO3)oc2ccc(S(=O)(=O)N3CCC(C)CC3)cc12	-16.4%	-100.0*	-6.5%	-27.0%	10.8%	4.8%[10 µM]
Cc1cccc(OCC(=O)Nc2ccc(S(=O)(=O)N3CCCC3)cc2)c1	-5.1%	-99.0*	u	-11.3%	9.7%	4.7%
SMILES	HTT aggregate	PNC assembly inh	ALDH1A1 inh	HPGD inh	GoLoco inh red	HTT cytoprotect
COc1cc(C(c2c(C)[nH][nH]c2=O)c2c(C)[nH][nH]c2=O)ccc1OS(=O)(=O)c1ccc(C)cc1	-15.6%	-22.5	-4.9%	-5.3%	4.3%	7.3%
CCOC(=O)c1c(-c2ccc(OCC)cc2)csc1NC(=O)CCN1C(=O)c2ccccc2C1=O	12.7%	93.4	-14.3%	-16.2%	64.8%	15.1%[10 µM]
Cc1c(N=Cc2ccc[nH]2)c(=O)n(-c2ccccc2)n1C	-7.1%	36.7	12.6µM*	u	-0.8%	-1.6%
CCOC(=O)C1=C(C)NC(=O)NC1c1ccc(-c2ccc(F)cc2)o1 (stereo not given)	0.4%	x	u	x	32.5%	-3.2%
NC(=O)c1c(NC(NC(=O)c2ccco2)(C(F)(F)F)C(F)(F)F)sc2c1CCCC2	-18.9%	u	31.6µM*	-5.5%	10.4%	-21.0%
CC1CN(c2nc3ccccn3c(=O)c2/C=C(\C#N)C(N)=O)CC(C)O1 (stereo not given)	4.7%[9.22 µM]	x	x	x	-1.7%	5.7%[10 µM]
CCOC(=O)C1C(C(=O)OC)=C(c2ccc(F)cc2)c2ccc(OC)cc2N1S(=O)(=O)C(F)(F)F (stereo not given)	x	x	u	-28.9%	3.1%	-21.7%[40.3 µM]
CCCCC/C=C\C\C=C/C=C/C=C/[C@@H](SC[C@H](N)C(=O)NCC(=O)O)[C@@H](O)CCCC(=O)O	x	x	-0.9%	x	-2.0%	6.4%
O=C(Nc1nc(-c2ccccn2)cs1)C1COc2ccccc2O1 (stereo not given)	1.3%	1.4	5.8%	-10.1%	-11.2%	-4.7%
CCOC(=O)c1cc(C)sc1NC(=S)Nc1ccccc1	-0.4%	14.1	u	-12.0%	5.1%	16.0%
CCOC(=O)c1sc2ncn(/N=C/c3ccc(O)cc3)c(=O)c2c1C	7.4%	x	20µM*	x	7.0%	-6.7%
O=C(CSc1ncnc2ccccc12)Nc1ccc2c(c1)OCCO2	-8.0%	x	-3.5%	x	-3.8%	12.0%
COc1cc2c(C#N)c(N3CCN(c4ccccc4OC)CC3)nc(N)c2c(N)n1	11.2µM*	-9.7	u	u	9.1%	12.7%[10 µM]
O=C(COC(=O)c1ccc([N+](=O)[O-])s1)NC(=O)NCc1ccccc1	-1.5%	x	7.08µM*	x	2.7%	-40.3%
O=C(c1cc(-c2ccccc2)on1)N1CCCc2ccccc21	7.7%[9.22 µM]	x	14.1µM*	x	-2.9%	2.6%[10 µM]
CCCn1c(CCC(=O)O)nc2cc(S(N)(=O)=O)ccc21	-7.6%[9.22 µM]	x	x	x	24.4%	-2.0%[10 µM]
CCOC(=O)CSc1nc2ccccc2n2cnnc12	-4.2%	u	17.8µM*	u	-35.1%	-11.8%[0.074 µM]
CC(C)(C)C1CCC2(CC1)NC(=S)N(c1ccccc1)N2 (stereo not given)	12.3%	168.8	u	11.2µM*	6.8%	-7.3%[10 µM]
COc1ccc(NC(=O)c2ccc(C#N)cc2)cc1NS(=O)(=O)c1ccc(F)cc1	23.8%	7.7	3.6%	-13.7%	12.3%	1µM*
CCOC(=O)CSC1=C(C#N)C(c2ccc(C)s2)CC(=O)N1 (stereo not given)	1.7%	-87.8*	9.8%	-8.6%	1.7%	2.4%
CCc1cc(C(=O)COc2ccc(F)cc2)c(O)cc1O	u	x	2.9%	x	5.6%	25.9%
